Rows were chosen to be rich in hits. Some 1.8% of all compounds tested hit in one or more screens of this group.
NALP3 yeast inh: inhibitors of NALP3 inflammasome in yeast | Yeast reconstituted NLRP3/ASC/caspase-1, beta-gal luminescence, 24 h | inhibition, % at 10 µM | hit rate 0.39% among 330,000 | AID 2825;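 active = inhibition of 50% or more; inactive = inhibition below 50%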
Mot1-301 SUMO: SUMOylation pathway inhibition by Mot1-301 growth rescue; S. cerevisiae Mot1-301 growth rescue, ATP luminescence, 38.5C; percent above DMSO median, 100 means doubled; growth rescue, % at 18.8 µM; hit rate 1% among 320,000;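 active = every valid replicate shows activation above 250% relative to neutral control wells; inactive = the rest, any valid replicate at or below 250%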
PolyA inh: blocks polyadenylation in yeast reporter cells; S. cerevisiae SKY197-pL101 polyadenylation reporter, beta-gal luminescence; efflux-impaired pdr1/pdr3 knockout yeast; score 100 = 6 SD above DMSO; activity score, % at 12 µM; hit rate 0.02% among 300,000; AID 1875;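 active = lowest replicate activity score at least 50, where 100 means six control SD above control mean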;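 also: yeast exposed to compound for 9 h at 30 °C; higher score means more reporter readthrough which indicates perturbed polyadenylation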
NALP1 yeast inh: blocks the NALP1 inflammasome reconstituted in yeast | inhibition, % at 10 µM | S. cerevisiae NALP1/ASC/caspase-1 growth, X-gal OD620, 72 h | hit rate 0.61% among 280,000; in the data active = inhibition mostly above about 24%, no sharp cut-off; inactive = mostly below about 32%
Numbers stand for hits; – = inactive; ? = inconclusive; · = no result shown; + = active, no number; ! = repeats disagree.

SMILES	NALP3 yeast inh	Mot1-301 SUMO	PolyA inh	NALP1 yeast inh
CC(C)NC(=O)c1cc2c(C(F)(F)F)nn(C)c2s1	–	–	–	–
CC(C)Oc1ccc(C(=O)N(CN2CCCC2=O)c2ccc(F)cc2)cc1	–	–	–	41
CC(C)OC(=O)CC1C(=O)NCCN1C(=S)NC(=O)c1ccccc1 (stereo unspecified)	–	–	–	–
COc1cc(CNCCO)cc(Br)c1OCc1ccccc1Cl	–	–	–	–
Cc1c(Cl)cccc1NC(=S)N=Nc1c(O)n(CN2CCOCC2)c2ccccc12	–	365	·	–
C=CS(=O)(=O)c1ccc(Oc2ccc(S(=O)(=O)C=C)cc2)cc1	–	–	–	75
O=C(c1ccccc1Cl)N1CCN(Cc2ccc3c(c2)OCO3)CC1	–	–	–	–
COc1ccc(-c2nc(Cn3c(SCc4ccc(C)cc4)nc4ccncc43)c(C)o2)cc1OC	–	460	–	–
O=C(COC(=O)/C=C/c1cccs1)Nc1nc(-c2ccccc2)cs1	–	–	–	63
CCCn1c(COc2ccc(C(=O)O)cc2)nc2ccccc21	–	–	–	43
C=C(C)C(=O)NNc1ccccc1	–	–	?	26.6
COc1ccc(CCNCc2ccc(OCc3ccccc3)cc2)cc1	–	–	–	45
O=C(CCCN1CCC(O)(c2ccc(Cl)cc2)CC1)c1ccc(F)cc1	–	588!	–	–
Cc1nonc1C(=O)N1CCCC(N2CCN(c3ccc(F)cc3)CC2)C1 (stereo unspecified)	–	–	–	–
COC(=O)CN(c1ccc(C)cc1)S(=O)(=O)c1c(C)[nH]c(=O)[nH]c1=O	–	–	–	–
CC(OC(=O)CNC(=O)C12CC3CC(CC(C3)C1)C2)C(=O)Nc1ccc(N2CCOCC2)cc1 (stereo unspecified)	–	–	–	–
CCOC(=O)/C(=N\Nc1cccc(C(F)(F)F)c1)N(CCOC)CCOC	–	·	–	–
CCCCCC(=O)NCC(C)NC(=O)CCCCC (stereo unspecified)	–	486	–	–
COc1cc(OC)c2c(c1O)OC(c1ccccc1)CC2=O (stereo unspecified)	–	696	–	–
CC(C(=O)NCc1ccccc1)N1C(=O)c2ccccc2C1=O (stereo unspecified)	–	–	–	–
NC(N)=Nc1ccc(N=C(N)N)cc1	·	–	–	40
CC(=C/C(=O)O)/C=C/c1ccc([N+](=O)[O-])cc1	·	–	·	–
CCCc1[nH]nc2c1C(c1ccoc1)C(C#N)=C(N)O2 (stereo unspecified)	–	–	–	58
C/C(=N\Nc1ccc(F)cc1F)c1ccc(N2CCOCC2)cc1	–	279	–	–
COc1ccc(S(=O)(=O)NCc2cccnc2)cc1C(=O)NC1CCCCC1	–	–	–	–
SMILES	NALP3 yeast inh	Mot1-301 SUMO	PolyA inh	NALP1 yeast inh
CC(C)C(NC(=O)/C=C/c1ccc(F)cc1)C(C)C	–	288.2	–	–
O=c1cc(CNCCCO)c2ccccc2[nH]1	–	–	–	26
Cc1ccc(C)c(OCCCN2CCc3ccccc3C2)c1	–	320.5	–	–
C/C(=N\Nc1nnc2c3ccccc3n(C)c2n1)c1ccc(C)o1	–	–	–	–
COc1ccc(C(=O)Nc2cccc(NC(=O)c3cccs3)c2)cc1	–	–	–	–
CCN(CC)C(=O)Oc1ccc(Cl)c2cccnc12	–	–	–	–
NC(=O)c1ncc(C(F)(F)F)cc1Oc1cccc(C(F)(F)F)c1	–	309	–	–
Cn1c(N)c(C(=O)CSc2nnc(-c3ccccc3F)n2N)c(=O)n(C)c1=O	–	–	–	·
O=C(NC1CCS(=O)(=O)C1)/C(=C\c1ccc(F)cc1)NC(=O)c1ccccc1 (stereo unspecified)	–	–	–	–
O=C(NCc1ccccc1)c1ccc(OC2CSC2)cc1	–	·	–	35
O=C(CCl)Nc1ccc(N=Nc2ccccc2)cc1	·	·	–	78
c1ccc2c(c1)nnn1c3ccccc3nc21	–	–	–	–
O=C(NCCc1nc2ccccc2[nH]1)c1ccco1	–	–	–	–
CCCOc1c(Br)cc(C(N)=O)cc1OCC	–	316	–	–
COC(=O)CCC(=O)Nc1ccc(Cl)c(Cl)c1	–	–	–	–
O=C(Nc1cccc(F)c1)c1cccnc1	–	–	–	–

Screens from PubChem BioAssay.
